Data reported in ChEMBL document CHEMBL4513146, “CO-ADD screening of Karazin Kharkiv National University (Ukraine) compounds”.
Entries with a potency or affinity are not part of this list.

System: Klebsiella pneumoniae
Settings: Concentration 32 ug.mL-1;; ASSAY_TEST Inhibition of Bacterial Growth; detection method Absorption (OD600); MEDIA CAMHB; plate type 384well; NBS; CORNING #3640; time 18 hr

Row | SMILES | Inhibition [%]
1 | Cc1cccc(CN(c2ccc(Cl)cc2)S(=O)(=O)c2cccn3c(C)nnc23)c1 | 9.48
2 | O=c1c2nnc(SCc3ccc(Cl)cc3)n2ccn1-c1ccc(F)c(F)c1 | 10.1
3 | COc1ccc(OC)c(NC(=O)Cn2nc3ccc(-c4ccc(C)cc4)nn3c2=O)c1 | 1.76
4 | Cc1ccccc1Nc1cc(C)n2c(=O)n(CCc3ccccc3)nc2n1 | 8.17
5 | CCOC(=O)N1CCN(C(=O)CCc2nnc3c4cc(-c5ccc(F)cc5)nn4ccn23)CC1 | 12.38
6 | CCc1cccc(NC(=O)Cn2nc3nc(N4CCCCCC4)ccn3c2=O)c1 | 14.42
7 | COc1ccccc1-n1ccn2c(SCC(=O)c3ccc(C)cc3C)nnc2c1=O | 6.45
8 | COc1cccc(-n2ccn3c(SCC(=O)Nc4ccc(F)cc4F)nnc3c2=O)c1 | 3.3
9 | CCOc1ccccc1NC(=O)Cn1nc2c(SC3CCCCC3)nccn2c1=O | 10.39
10 | Cc1cc2nn(CC(=O)Nc3ccccc3F)c(=O)n2c(Nc2ccc(F)c(C)c2)n1 | 9.21
11 | CCOc1ccccc1NC(=O)Cn1nc2c(N3CCN(c4ccccc4)CC3)nccn2c1=O | 5.33
12 | CCc1ccc(N(Cc2ccccc2)S(=O)(=O)c2cccn3c(CC)nnc23)cc1 | 8.89
13 | Cc1ccccc1-c1noc(Cn2nc3ccc(-c4ccccc4)nn3c2=O)n1 | 4.12
14 | CCOc1ccc(NC(=O)Cn2c(=O)c3nnc(C(C)C)n3c3ccccc32)cc1 | 4.3
15 | Cc1ccc(-c2cc3c4nn(CC(=O)Nc5ccccc5F)c(=O)n4ccn3n2)cc1C | 6.53
